Shiga inhibitor: blocks Shiga toxin action in Vero cells; Vero cells, Shiga toxin protein synthesis inhibition reporter; inhibition, % at 38.7 µM; actives 9.2% (n = 290,000); in the data active = inhibition mostly above about 28%, no sharp cut-off; inactive = mostly below about 43%; also: 0% is about no effect
FMDV inh: antivirals against foot and mouth disease virus | FMDV antiviral cell-based qHTS | Potency, µM (top dose mostly 57.9 µM), for inactives: top-dose activity change, negative = inhibition, hits mostly inhibitors | actives 1.2% (n = 410,000) | AID 1159524; calls by dose curve; tested in HEK293T cells; also: read-out not given here; potency is read from the fitted curve at half-maximal effect; % is scaled to controls: 0 for no effect and ±100 for the full control effect; nearly all actives have a fitted effect of over 45% in size
HCV inh: inhibitors of hepatitis C virus infection; Huh7.5.1 HCVcc-Cre infection, luciferase reporter, 44 h; Potency, µM (series often up to 41.8 µM), without a hit: top-dose activity change, negative = inhibition, usual class: inhibitors; actives 3.4% (n = 340,000); active = well fitted inhibition curve with a large enough effect; inconclusive = small, poorly fitted or top-dose-only effect, or another doubt; inactive = no such curve, though single readings can be large or run the other way; also: potency is read from the fitted curve at half-maximal effect; % is scaled to controls: 0 for no effect and ±100 for the full control effect
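Cells (1,000/well) were plated 4 h before compound, then infected with HCVcc-Cre virus (~0.5 moi). After 44 h further culture, infection was read as luciferase luminescence following a 15 min substrate incubation at room temperature.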
Cycloheximide cs: counter-screen for Shiga toxin inhibitors: cycloheximide protein synthesis inhibition; cell reporter, cycloheximide protein synthesis inhibition counterscreen; max response, %; actives 12% (n = 300,000); in the data active = max response mostly above about 13%, no sharp cut-off; inactive = mostly below about 14%; also: read at 38.3 µM for the half of the compounds with a filed dose; 0% is about no effect
LASV entry inh: Lassa virus entry inhibition; Lassa virus pseudotype entry inhibition, cell reporter; Potency, µM (titrated, usually from 37.9 µM), for the others: at the top dose activity change, negative = inhibition, hits mostly inhibitors; actives 1.2% (n = 300,000); AID 540256; calls by dose curve; tested in HEK293 cells; also: potency is read from the fitted curve at half-maximal effect; % is scaled to controls: 0 for no effect and ±100 for the full control effect; nearly all actives have a fitted effect of over 50% in size
Marburg entry inh: inhibitors of Marburg virus binding or cell entry; Marburg virus pseudotyped entry inhibition, cell reporter; Potency, µM (top dose mostly 37.8 µM), for the others: at the top dose activity change, negative = inhibition, hits mostly inhibitors; actives 1.8% (n = 300,000); AID 540276; calls by dose curve; tested in HEK293 cells; also: potency is read from the fitted curve at half-maximal effect; % is scaled to controls: 0 for no effect and ±100 for the full control effect
An asterisk follows results filed as active; ? = inconclusive; · = no result shown; [ ] = dose if it differs, or a comment. Most compounds without a hit are left out; they make up all but 13% or so of the library.

SMILES	Shiga inhibitor	FMDV inh	HCV inh	Cycloheximide cs	LASV entry inh	Marburg entry inh
COc1cc(C(=O)Nc2sc3c(c2C#N)CCCC3)c(Br)c(OC)c1OC	·	-22%	·	·	-28%[46.1 µM]	·
COCc1ccc(C(=O)N2CCCC(CCC(=O)NCc3ccccc3F)C2)o1 (stereo not given)	8	38%	1%	9	2%	5.6µM*
Cc1ccc(S(=O)(=O)Nc2ccccn2)c(C)c1	·	42%	·	·	·	·
COc1ccc(C2/C=C\CN(C(=O)NC34CC5CC(CC(C5)C3)C4)CC(=O)N2Cc2ccc(F)cc2)cc1 (stereo not given)	15	-18%	13%	-1	·	·
O=C(NCc1ccc(F)cc1)c1cccs1	18	-21%	2%	3	·	·
O=C(/C=C/c1ccc2c(c1)OCO2)c1c(O)n(CCc2ccccc2)c(=O)[nH]c1=O	-10	13µM*	8%	-1	?	-11%[46.1 µM]
COc1ccc(-n2cc(-c3ccccc3)[n+]3c2CCCCC3)cc1	-7	?	?	-2	?	?
CCN(CC(=O)Nc1c(F)cccc1F)C(=O)c1nc2nc(C)cc(C)n2n1	·	-24%	-2%	·	1%	-1%
CCC(C)c1ccc(C(CC)NC(=O)C2CCCO2)cc1 (stereo not given)	-19	?	10µM*	-1	·	·
CCNC(=O)c1ccc(CSc2nc3ccccc3s2)cc1	-11	-8%	?	-2	?	-18%[46.1 µM]
O=C(c1ccccc1C(=O)N1CCN(c2ccc(F)cc2)CC1)N1CCN(c2ccc(F)cc2)CC1	2	22µM*	-4%	-3	?	?
Cc1ccsc1C(=O)NCc1ccccc1Cl	22	30%	10%	13	·	16%[46.1 µM]
Cc1cccc(C2=NOC(=O)/C2=C\c2ccccc2F)c1	·	-11%	21%	·	·	·
O=C(CS(=O)(=O)c1cn(CC(=O)N2CCOCC2)c2ccccc12)NCc1ccc(F)cc1	10	-17%	14%	-3	4%	0%
Cc1cnc(C(=O)OCC(=O)N2CCc3ccccc3C2)cn1	-16	-11%	0%	1	11%	9%
COCCCNC(=O)Cn1nnc(-c2ccc(NC(=O)c3ccc(F)cc3)cc2)n1	-15	·	-13%	6	0%	11%
O=C(NC(=S)Nc1ccccc1OC(F)F)c1ccc2c(c1)OCO2	·	24%	?	·	1%	?
COc1cc(CCN2C(=O)NC(c3cccc(C(F)(F)F)c3)C(C(C)=O)=C2C)cc(OC)c1OC (stereo not given)	·	·	·	·	1%[14.3 µM]	5%[14.2 µM]
CCCCNS(=O)(=O)c1ccc2nc(SCC(=O)Nc3ccccc3Cl)[nH]c2c1	-12	3%	13µM*	-2	?	?
COc1cccc(NC(=O)Cn2c(=O)n(CCC(=O)NCc3ccccc3OC)c(=O)c3ccccc32)c1	·	-7%	·	·	?	13%[46.1 µM]
Cc1ccc(-c2csc(NC(=O)CSc3nc4ccccc4c(=O)n3CCCN(C)C)n2)cc1	21	2%	1.4µM*	14	?	?
Cc1cccc(C(=O)NCC(=O)N2CC=C(c3ccccc3)CC2)c1	·	1%	5.6µM*	·	·	·
COc1cccc(C(=O)Nc2ccc(N3CCN(C(=O)c4cccs4)CC3)cc2)c1	-3	32µM*	?	8	?	?
CC1=C(c2ccc(C(C)C)cc2)S(=O)(=O)N=C1N1CCC(C(=O)NCc2ccc(C)o2)CC1	·	-20%	·	·	1%[46.1 µM]	·
Cc1ccc(SCC(=O)Nc2ccc(-c3nnc(-c4ccco4)o3)cc2)cc1	43*	16%	11µM*	16*	?	?
SMILES	Shiga inhibitor	FMDV inh	HCV inh	Cycloheximide cs	LASV entry inh	Marburg entry inh
CN(C)c1ncnc2c1ncn2C1OC(CO)C(O)C1O (stereo not given)	-8	-18%	4.5µM*	-3	?	?
COCc1nc2ccccc2n1Cc1ccccc1	17	38%	16%	20*	24%	15%
COCc1cccc(NC(=O)CCc2ccccc2)c1	49*	23%	5%	18*	16%[46.1 µM]	4%[46.1 µM]
CCOC(=O)c1c(NC(=O)CCCOc2ccccc2C)sc2c1CCC(C)C2 (stereo not given)	·	-20%	·	·	-4%[46.1 µM]	·
COc1ccc(-n2ncc(S(=O)(=O)c3ccccc3)c2-c2ccc(Cl)cc2)cc1	-3	?	10µM*	11	?	?
COc1ccccc1NC(=O)Cc1c(C(=O)O)[nH]c2ccc(Cl)cc12	·	-23%	·	·	15%[46.1 µM]	·
O=C(Nc1ccccn1)c1ccc(Br)c(S(=O)(=O)N2CCCC2)c1	50*	-25%	?	34*	10%	0%
Oc1ccc(N=Nc2ccc3c(c2)OCCO3)c2cccnc12	135*	?	?	44*	?	?
CC1CN(c2ccc([N+](=O)[O-])cc2C(=O)N2CCOCC2)CC(C)N1 (stereo not given)	9	-3%	?	1	0%	1%
C/C=C/c1ccc(OCCCn2cncn2)c(OC)c1	27	32%	?	11*	1%	?
Cc1ccccc1C(=O)NC1CCCCCCC1	39*	48%	1%	34*	·	·
CC(C)N(Cc1nc(-c2ccccc2)no1)C(=O)C(Cl)(Cl)Cl	1	-24%	?	8	?	?
COc1cc(C(=O)Nc2cc(S(=O)(=O)N3CCOCC3)ccc2N2CCN(C)CC2)cc(OC)c1OC	·	-10%	16%	·	·	·
COc1cccc(N2C(=O)CC(N3CCN(S(=O)(=O)c4ccccc4[N+](=O)[O-])CC3)C2=O)c1 (stereo not given)	·	-4%	5%	·	·	·
CCc1cccc(C)c1NC(=O)Cn1ncc2c3ccccc3n(Cc3ccccc3)c2c1=O	·	-1%	·	·	20%[46.1 µM]	?
COc1ccccc1NC(=O)c1cc2n(n1)C(C(F)(F)F)CC(c1ccc3c(c1)OCO3)N2 (stereo not given)	1	0%	?	-3	?	?
Cc1cccc(C(=O)NCC(=O)N2CCOCC2)c1	8	24%	10%	23*	·	·
CC1(C)Cc2nc3sc(C(=O)NCCCO)c(N)c3cc2CS1	26	53%	2%	31*	·	?
Cn1c(=O)oc2cc(S(=O)(=O)NCCC(=O)Nc3ccc(F)c(Cl)c3)ccc21	·	-8%	·	·	12%[46.1 µM]	0%[46.1 µM]
C[C@H](CO)N1C[C@H](C)[C@@H](CN(C)S(=O)(=O)c2ccccc2)Oc2c(NS(=O)(=O)c3cccs3)cccc2C1=O	·	12%	-2%	·	·	·
COC(=O)COc1ccc2c(c1)O/C(=C\c1ccco1)C2=O	38*	32%	30%	29*	8%	16%
CC1(C)CC(=O)C=C(/C=C/c2ccccc2)C1	·	-5%	19%	·	·	·
CC(=O)c1cccc(NC(=O)N2CCCc3ccccc32)c1	58	18%	0%	21*	6%	?
Oc1cccc(-c2nc3c4c(ncn3n2)-c2ccccc2CC42CCCC2)c1	-16	?	·	-3	-17%[14.3 µM]	23µM*
